This passage reports growth results from PubChem BioAssay (NCI).

This is part of a sample that, as a whole, favours compounds with a hit. Of some 83,000 tested, about 20% had one in any assay.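 In brief: 96-well plates, 48 h treatment, single concentration, percent growth endpoint.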 Values without a mark were called inactive. Active and inactive are the calls of the source. The calls were made as follows: active = growth percent below 10; inactive = the rest.

Common to all, as to test: NCI-60 one-dose screen, 48 h (100 = growth as untreated, 0 = no growth, -100 = all killed)
Common to all, as to settings: 10 µM unless noted

Test [1] relates to T-47D breast.
The test system of test [2] is BT-549 breast.
Test [3] concerns MDA-MB-435 melanoma.
The test system of test [4] is SW-620 colon.
Test [5] concerns MCF7 breast.
The subject of test [6] is HCT-116 colon.
Test [7] relates to HCC-2998 colon.
Test [8] relates to KM12 colon.

As for `COc1cc(NC(C)CCCNC(C)C)c2ncccc2c1OC` (stereo not drawn), the growth is 31.6% in test [1]; 94.4% in test [2]; 108% in test [3]; 92.6% in test [4]; 93.5% in test [5]; 92% in test [6]. Further, the growth in test [7] was 91.7%; in test [8], 106%.
With `Oc1c(Cl)cc(Cl)cc1/C=N/Nc1nnc(N/N=C/c2cc(Cl)cc(Cl)c2O)c2ccccc12`, the growth was 14.8% in test [1]; 15.7% in test [2]; 14.2% in test [3]; 17.2% in test [4]; 7.3% (active) in test [5]; 10% in test [6]. For the same molecule, the figures for the growth in test [7] and in test [8] were 33.1% and 6.29% (active), respectively.
Consider `N#C/C(=C/c1ccc([N+](=O)[O-])cc1)n1nnc2cc(F)c(F)cc21`, for which the growth was 11.6% in test [1]; 77.3% in test [2]; 64.2% in test [3]; 59.7% in test [4]; 8.8% (active) in test [5]; 5.65% (active) in test [6]. Also, the growth in test [7] is 70.5%; in test [8] it was 13.1%.
In the case of `COc1ccc(/C=N/NC(=O)CCN2c3ccccc3Sc3ccccc32)cc1`, the growth in test [1] is 81.5%; in test [2], 84.8%; in test [3], 8.72% (active); in test [4] it was 57.4%; in test [5], 42.7%; in test [6], 69.4%. The growth is 92.3% in test [7] and 53.8% in test [8].
Turning to `CC(C)(C)n1cc(-c2ccnc(NCCCNS(=O)(=O)c3ccc(F)cc3)c2)c(-c2cccc(F)c2)n1`, the growth in test [1] is 24.6%; in test [2] it was 50.2%; in test [3] it was 73.8%; in test [4], 22.4%; in test [5], 41.2%; in test [6] it was 37%. Besides, the figures for the growth in test [7] and in test [8] were 54.7% and 40.9%, respectively.
On to `Cc1nc(N2CCOCC2)sc1S(N)(=O)=O`, for which the growth in test [1] was 93%; in test [2], 98.1%; in test [3], 105%; in test [4] it was 91.5%; in test [5], 93.5%; in test [6], 103%. The growth in test [7] is 104%; in test [8], 94.1%.
With `CS(=O)(=O)Nc1cc(-c2ccc3ncnc(Nc4c(Cl)ccc5c4OCO5)c3c2)cnc1Cl`, the growth in test [1] is -30.6% (active); in test [2] it was -26% (active); in test [3], -24.9% (active); in test [4], 2.07% (active); in test [5] it was 0.196% (active); in test [6], -22.6% (active). The growth in test [7] is -36% (active); in test [8], -39.7% (active).
With `O=C(NCc1ccccc1)Nc1ccccc1CNc1nc(Nc2ccc(OCCN3CCCC3)cc2)ncc1Cl`, the growth in test [1] is 104%; in test [2] it was 96.3%; in test [3], 82.9%; in test [4] it was 77.1%; in test [5], 65.9%; in test [6], 95.5%. Moreover, the growth in test [7] is 96.9%; in test [8], 94.2%.
On to `O=CC1(C2(C=O)c3ccccc3-c3ccccc32)c2ccccc2-c2ccccc21`, for which the growth in test [1] was -51% (active); in test [2], -74.3% (active); in test [3], -57.9% (active); in test [4], -29.2% (active); in test [5], -52.4% (active); in test [6] it was -60.6% (active). The growth is -41.5% (active) in test [7] and -44.5% (active) in test [8].
In the case of `CC(C)CCC[C@@H](C)[C@H]1CC[C@H]2[C@@H]3CC=C4C[C@@H](C(C(=O)O)C(=O)O)CC[C@]4(C)[C@H]3CC[C@]12C`, the growth in test [1] is -13.8% (active); in test [2], -22.6% (active); in test [3], -55.6% (active); in test [4], -39.7% (active); in test [5], 1.84% (active); in test [6], -61.3% (active). The growth in test [7] is -47.5% (active); in test [8] it was -74.4% (active).
As for `CC1=C(CCC(C)N(C)Cc2ccc(OCCCN3CCCC3)cc2)C(C)(C)CCC1` (stereo not drawn), the growth in test [1] is -43.1% (active); in test [2] it was 55.6%; in test [3] it was -77.9% (active); in test [4], 21.3%; in test [5], -33.3% (active); in test [6], 10.7%. The growth is -31% (active) in test [7] and 27.6% in test [8].
On to `CNC(=O)c1c(NC(=O)c2ccc(C(F)(F)F)cc2)sc2c1CCC(=O)C2`, for which the growth in test [1] was -15.2% (active); in test [2], -14.1% (active); in test [3], 0.84% (active); in test [4], -55.8% (active); in test [5], 0.392% (active); in test [6], -46.4% (active). Also, the values for the growth in test [7] and in test [8] were -39.3% (active) and -36.4% (active), respectively.
Consider `O=C1c2cccnc2C(=O)c2c1c(C(=O)NCCn1ccnc1)c1ccccn21`, for which the growth in test [1] is 24.2%; in test [2], 45.8%; in test [3] it was -84.2% (active); in test [4], 12.9%; in test [5] it was 0.25% (active); in test [6] it was -8.04% (active). Further, the growth in test [7] is 22.4%; in test [8] it was 31.3%.
On to `CCc1nc2c(=O)[nH]cnc2o1`, for which the growth was 105% in test [1]; 102% in test [2]; 110% in test [3]; 106% in test [4]; 96.4% in test [5]; 103% in test [6]. Also, the growth is 109% in test [7] and 110% in test [8].
As for `N#Cc1c(-c2ccc(Cl)cc2)nc(NN=Cc2cccc(O)c2)nc1N1CCOCC1`, the growth in test [1] is 64.6%; in test [2], 73.1%; in test [3], 87%; in test [4], 64.8%; in test [5] it was 60.1%; in test [6] it was 57.9%. Further, the figures for the growth in test [7] and in test [8] were 103% and 81%, respectively.
`COc1ccc(/C(C)=C(/c2ccc(OCCCN(C)C)cc2)c2ccc(OC(=O)Cc3ccccc3)cc2)cc1`: the growth was 38.2% in test [1]; 76.5% in test [2]; 71.9% in test [3]; 91.8% in test [4]; 25.4% in test [5]; 57.4% in test [6]. The growth is 86.7% in test [7] and 73.9% in test [8].
For `CC(=O)[C@@H]1CCC=C2CC[C@]3(C)[C@@H](CC[C@@H]4[C@@]5(C)CCCNC(C)(C)[C@@H]5CC[C@]43C)[C@H]21`, the growth in test [1] was 33.9%; in test [2], 75.9%; in test [3], -71.1% (active); in test [4], -58.9% (active); in test [5] it was -72.9% (active); in test [6], -96.2% (active). The growth was -93.8% (active) in test [7] and -79% (active) in test [8].
For the molecule `COC(=O)c1c2c(c(C)[n+]([O-])c1C)C(=O)C(NCc1ccc(Cl)cc1)=CC2=O`, the growth in test [1] was 37.5%; in test [2], 77.9%; in test [3] it was 9.83% (active); in test [4] it was 45.9%; in test [5], 35.9%; in test [6], 11.5%. The growth is 59.6% in test [7] and 48.8% in test [8].
Turning to `O=C1/C(=C/c2ccccc2Br)COc2ccc(O)c(O)c21`, the growth in test [1] was -7.17% (active); in test [2], 14.7%; in test [3], 2.78% (active); in test [4] it was 5.6% (active); in test [5] it was 20.9%; in test [6] it was -3.23% (active). The growth was 44.2% in test [7] and -7.57% (active) in test [8].
In the case of `N#Cc1nn(-c2cc(=O)[nH]c3ccc(Cl)cc23)c(N)c1C#N`, the growth in test [1] is 67.2%; in test [2], 87.9%; in test [3] it was 125%; in test [4], 91.1%; in test [5] it was 100%; in test [6], 84.4%. Moreover, the growth in test [7] is 92.7%; in test [8] it was 106%.
As to `CCOC(=O)c1c2c(n3ccc(C)cc13)C(=O)c1ccccc1C2=O`, the growth in test [1] was 92.7%; in test [2], 77.2%; in test [3], 108%; in test [4], 89.2%; in test [5], 82.5%; in test [6], 76.5%. In addition, the results for the growth in test [7] and in test [8] were 101% and 94.1%, respectively.
Regarding `Nc1ncnc2c1N=C(c1ccc3c(c1)OCO3)CC(c1cccc(Nc3ccnc4cc(Cl)ccc34)c1)N2` (stereo not drawn), the growth was 43.3% in test [1]; 74.5% in test [2]; 51.6% in test [3]; 25.4% in test [4]; 8.54% (active) in test [5]; 6.7% (active) in test [6]. Moreover, the growth in test [7] is 72%; in test [8] it was 30.5%.
For the molecule `Cc1ccc(Sc2oc(-c3ccc(C)cc3)nc2[P+](c2ccccc2)(c2ccccc2)c2ccccc2)cc1`, the growth was 1.57% (active) in test [1]; -30.9% (active) in test [2]; -30.3% (active) in test [3]; -5.3% (active) in test [4]; -23.8% (active) in test [5]; 2.12% (active) in test [6]. Further, the growth is 1.79% (active) in test [7] and -52.8% (active) in test [8].
For `N#C/C(=C\c1ccc2ccccc2c1)c1cc2ccccc2[nH]1`, the growth in test [1] is 32.9%; in test [2], 59.8%; in test [3] it was -19% (active); in test [4] it was 15.8%; in test [5], 14.4%; in test [6] it was 16.8%. Besides, the results for the growth in test [7] and in test [8] were 60.4% and 25.5%, respectively.
On to `COc1ccc(C2=Nc3c/c(=C\c4c(O)[nH]c5ccc(Cl)cc45)ccc3=N2)cc1`, for which the growth in test [1] is 53.7%; in test [2] it was 35.3%; in test [3], -68.5% (active); in test [4], 5.99% (active); in test [5] it was 0.287% (active); in test [6], 33.6%. The growth is 35.5% in test [7] and 17.1% in test [8].
`Cc1ccccc1/C=C1\CN(C(=O)OC(C)(C)C)C/C(=C\c2ccccc2C)C1=O`: the growth in test [1] was 51.8%; in test [2] it was 70.3%; in test [3], 12%; in test [4], 5.37% (active); in test [5], 19.2%; in test [6] it was -53.9% (active). The growth in test [7] was 3.27% (active); in test [8], -32.8% (active).
With `Cc1nn(-c2ccccc2)c(Oc2ccccn2)c1-c1nc2ccccc2s1`, the growth in test [1] was 88%; in test [2] it was 95.4%; in test [3], 103%; in test [4], 105%; in test [5], 84%; in test [6], 91.5%. Further, the growth was 103% in test [7] and 87.6% in test [8].
`Cc1cc(Cl)ccc1NC(=O)c1cc2ccccc2cc1O`: the growth in test [1] was 12.6%; in test [2] it was 26.6%; in test [3] it was 30.1%; in test [4], 11.2%; in test [5], 2.86% (active); in test [6] it was 7.95% (active). Moreover, the growth was 15% in test [7] and 7.04% (active) in test [8].
For the molecule `Cc1c(-n2nnc(-c3nc4ccccc4s3)c2N)c(=O)n(-c2ccccc2)n1C`, the growth was 94.6% in test [1]; 107% in test [2]; 114% in test [3]; 106% in test [4]; 90.6% in test [5]; 103% in test [6]. For the same molecule, the growth in test [7] was 95.4%; in test [8], 106%.
Consider `CCOC(=O)C1=NN(c2ccccc2)C(=O)/C1=C\N1C(=O)CC(=O)NC1=S`, for which the growth in test [1] was 85.9%; in test [2], 101%; in test [3] it was -22.1% (active); in test [4], 93.7%; in test [5], 102%; in test [6] it was 101%. The growth in test [7] was 112%; in test [8], 99.4%.
Take `COc1cc(-c2cc(-c3cccs3)c(C#N)c(N3CCOCC3)n2)cc(OC)c1OC`: the growth in test [1] was 89%; in test [2] it was 75.8%; in test [3] it was 92.8%; in test [4], 4.28% (active); in test [5], 61.9%; in test [6] it was 51.7%. The growth in test [7] is 86.4%; in test [8], 105%.
